Test results from PubChem BioAssay (NCI).
About 83,000 compounds went through this panel and 20% of them were active in at least one assay; those are over-represented in the sample as a whole.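 96-well plates, one dose, 48 hours. Percent growth reported; active if below 10.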 A number with no mark means an inactive call. Calls of active or inactive are those of the source.

Columns and labels:
Test in all cases: NCI-60 one-dose screen, 48 h (100 = growth as untreated, 0 = no growth, -100 = all killed)
Conditions in all cases: 10 µM unless noted
[1] = tested on: T-47D breast
[2] = tested on: BT-549 breast
[3] = tested on: MDA-MB-435 melanoma
[4] = tested on: SW-620 colon
[5] = tested on: MCF7 breast
[6] = tested on: HCT-116 colon
[7] = tested on: HCC-2998 colon
[8] = tested on: KM12 colon
[9] = tested on: MDA-MB-468 breast

SMILES | growth [1] | growth [2] | growth [3] | growth [4] | growth [5] | growth [6] | growth [7] | growth [8] | growth [9]
Cn1ncc2c(N)nc(Oc3ccccc3-c3ccccc3)nc21 | 31.9% | -1.44% (active) | -38.2% (active) | 25.2% | 9.1% (active) | 15.6% | 62.2% | 24% | -24.1% (active)
N#Cc1ccc(C(=O)CSc2nc3c(c(Nc4ccc(S(N)(=O)=O)cc4)n2)CCC3)cc1 | 71.7% | 83.3% | 86.6% | 47.8% | 19.2% | 15.7% | 15.8% | 64.2% | 60.4%
CC(C)CN1C(=O)/C(=C\C(=O)c2cc3ccccc3oc2=O)c2ccccc21 | 44.7% | 111% | 98.8% | 41% | 58.1% | 91.2% | 118% | 103% | 32.6%
O=C(NC(=S)N1CCN(c2ncnc3c2cnn3-c2ccccc2)CC1)c1ccc(F)cc1 | 66.6% | 86.2% | 77.2% | 76.6% | 52.4% | 55.1% | 99.1% | 79.7% | 66.7%
CC(=O)c1ccc2c(N)c(C(=O)Nc3ccc(C(F)(F)F)cc3)sc2n1 | 18.1% | 43.4% | 48.1% | 80.1% | 27.8% | 31% | 83.6% | 56.7% | 10.6%
COc1cc(/C=N/NC(=O)c2ccc(OCc3nc4ccc(Cl)cc4[nH]3)cc2)cc(OC)c1OC | 7.17% (active) | 22.9% | 37.7% | 40.8% | 18.3% | 22.8% | 61.2% | 43.3% | 43.4%
O=C(NC(=S)N1CCN(c2ncnc3c2cnn3-c2ccccc2)CC1)c1ccc(Br)cc1 | 73.1% | 65.1% | 80.3% | 81.7% | 49.8% | 60.3% | 90.5% | 92.5% | 78%
CC[C@]12C=CCN3CC[C@]4(C(=C(C(=O)OC)C1)Nc1cc(OC)c([C@@H]5[C@H]6O[C@H]6[C@@]6(CC)CC(C(=O)OC)=C7Nc8cc(O)ccc8[C@@]78CCN5[C@@H]68)cc14)[C@@H]32 | 2.37% (active) | -29% (active) | -53.9% (active) | 1.97% (active) | -25.7% (active) | -72.3% (active) | -76.3% (active) | 0.303% (active) | -48.9% (active)
COc1c2c(c(Br)c3c1C(CCc1ccccc1)N(C)CC3)OCO2 (stereo not given) | 33.6% | 3.17% (active) | 13.9% | 11.9% | 18.6% | 11% | 27.4% | 11.4% | 41.8%
Cc1ccc(C2CC(c3ccc(NC(=O)Nc4ccccc4)cc3)=NN2c2ccc(S(N)(=O)=O)cc2)cc1 (stereo not given) | -74.7% (active) | -79.6% (active) | -91.8% (active) | -83.4% (active) | -82.4% (active) | -74.4% (active) | -75.4% (active) | -50% (active) | -93.4% (active)
